Compound activity deposited in PubChem BioAssay by several laboratories.
SUMO HTRF inh – blocks human SUMOylation mediated by UBC9 | P63279 | HTRF SUMOylation assay, SAE1/SAE2 + UBC9, in vitro | inhibition, % at 35 µM | 290,000 tested, 0.36% active; in the data active = inhibition above about 50%, passing the limit was not always enough
NTR1 agonist – NTR1 (human) agonism; activation, % at 20 µM; 330,000 tested, 0.17% active; P30989; AID 493036; NTR1-U2OS beta-arrestin-GFP spot imaging, agonist mode;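 active = activation at or above 40% of the spot to cytoplasm intensity ratio, with at least 20 cells analyzed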;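 note: 0% = DMSO without peptide and 100% = 100 nM NTR1 peptide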
Target sequence (P30989 whole entry, looked up): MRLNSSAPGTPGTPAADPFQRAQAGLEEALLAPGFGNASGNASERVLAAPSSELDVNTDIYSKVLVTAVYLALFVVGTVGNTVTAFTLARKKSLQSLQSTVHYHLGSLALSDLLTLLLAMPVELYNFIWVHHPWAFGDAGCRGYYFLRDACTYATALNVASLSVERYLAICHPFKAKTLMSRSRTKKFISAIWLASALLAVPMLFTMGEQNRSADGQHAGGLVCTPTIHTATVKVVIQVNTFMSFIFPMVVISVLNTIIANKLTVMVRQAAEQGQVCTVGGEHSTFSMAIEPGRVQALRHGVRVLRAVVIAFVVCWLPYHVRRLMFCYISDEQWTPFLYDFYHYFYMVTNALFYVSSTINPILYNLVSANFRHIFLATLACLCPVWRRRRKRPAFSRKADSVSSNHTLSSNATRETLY
ALR inh – inhibitors of human sulfhydryl oxidase ALR. purified ALR, DTT oxidation, H2O2 HRP-luminol luminescence. P55789. inhibition, % (test concentration not listed). 290,000 tested, 3.8% active;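 active = mean replicate inhibition above about 79%, with every replicate also reaching it, limit read from the data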
Cardio protect – modulators protecting cardiomyocytes from myocardial damage | H9c2 cardiomyocytes, H2O2 injury protection, ATPLite, 2 h | 360,000 tested, 0.63% active | AID 588492 | protection from H2O2 cell death, % at 20 µM;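 active = compounds giving at least 50% protection of heart cells from peroxide-induced death in the single-dose screen, raw or plate-pattern-corrected value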;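 note: 0% = DMSO wells with peroxide and 100% = DMSO wells without peroxide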
* = called active by the depositor; . = no result shown. This is a sample that favours compounds with a hit; in the whole collection about 3.9% have one here.

SMILES | SUMO HTRF inh | NTR1 agonist | ALR inh | Cardio protect
COc1cc(/C=C2\COC/C(=C\c3ccc(O)c(OC)c3)C2=O)ccc1O | -5 | 18 | 28 | 53*
COc1ccc2cc(C(C)C(=O)OC(C)C)ccc2c1 (stereo not given) | . | 4 | -2 | -10
CC(=O)c1ccc(NC(=O)Nc2sc(NS(=O)(=O)c3ccccc3)nc2C)cc1 | 19 | 0 | 6 | 0
C[C@@H](NC(=O)/C(C#N)=C/c1ccc(O)c(O)c1)c1ccccc1 | . | 0 | 99* | 62*
O=C(CN1CCN(S(=O)(=O)c2ccc(Cl)cc2)CC1)Nc1ccc(N2CCOCC2)cc1 | -2 | 2 | -3 | -1
CCOc1ccc(CSC2=NCCN2)cc1Cl | 6 | 1 | 100* | 1
CCCc1c(O)nc(SCCN(CC)CC)n(C(=O)c2ccccc2)c1=O | 25 | 0 | 98* | -8
COCCN1C(=O)Cc2c1nc(N)c1c(N)nc(N3CCN(c4ccc(F)cc4)CC3)c(C#N)c21 | 93* | 4 | -6 | 12
O=c1c(-c2ccc(O)cc2O)coc2cc(O)cc(O)c12 | 10 | -2 | 81* | 3
COc1ccc2[nH]cc(CCNS(=O)(=O)c3ccccc3)c2c1 | 4 | 1 | 95* | -2
Cc1ccc(NN=C2c3ccccc3-c3ccccc32)cc1 | 14 | 11 | 89* | -6
Cc1cc(C(=O)N2CCCC(N3CCN(c4cccc(Cl)c4)CC3)C2)no1 (stereo not given) | 3 | 0 | 80* | 3
Cc1cc(Cl)ccc1OCc1n[nH]c(=S)n1C1CCCCC1 | 14 | 13 | 20 | -15
Nc1nc(CN2CCN(c3ccccc3)CC2)nc(N2CCCc3ccccc32)n1 | 23 | 0 | 98* | 20
O=C(Nc1ccc2c(c1)nc1n2CCOC1)c1ccco1 | 0 | -2 | . | -8
COc1ccc(N2CCN(C(=O)c3cc4c(-c5ccc(Cl)cc5)nn(C)c4s3)CC2)cc1 | -2 | 5 | 37 | 0
CCCCCCCCCCCCCC(=O)O | . | 5 | -1 | -1
O=C(N/N=C\C=C\c1ccc([N+](=O)[O-])o1)c1cccs1 | 51* | 2 | -22 | 1
CC(C)c1ccc(O)c(NC(=O)c2cccnc2)c1 | -2 | -2 | 89* | -2
CCOc1ccc(NC(=O)CSc2nncc(=O)[nH]2)cc1 | -3 | -1 | 99* | -2
COc1ccccc1C(=O)NC(=O)CSc1ccc(C)c(C)c1 | . | 1 | 97* | 15
Cc1cc(C(=O)N2CCCC(N3CCN(c4cccc(Cl)c4)CC3)C2)nn1C (stereo not given) | 3 | -1 | 22 | -1
Cc1cc(NC(=O)CSCC(=O)N2CCN(c3ccccc3)CC2)no1 | . | 0 | 99* | -1
Cc1ccc(-c2nn(-c3ccccc3)cc2/C=N/NC(=O)c2ccncc2)o1 | 3 | 4 | 4 | 44
Cc1ccccc1C(=O)NC(=S)NCC1CCCO1 (stereo not given) | 25 | 0 | 2 | 6
SMILES | SUMO HTRF inh | NTR1 agonist | ALR inh | Cardio protect
COc1cccc(CC(=O)Nc2ccccc2N2CCCC2)c1 | 8 | -1 | 98* | 0
Cc1ccc(OC(=S)Nc2ccc(F)cc2)cc1 | 4 | -1 | 13 | -1
CCN(CC)c1ncnc2c1ncn2[C@H]1CN(Cc2ccco2)C[C@@H](CO)O1 | . | . | . | 0
Cc1ccc(S(=O)(=O)N2CCC(C(=O)NNC(=O)c3ccccc3O)CC2)cc1C | . | 0 | 41 | 12
CCOC(=O)c1c(NC(=O)CSC(=S)N2CCOCC2)sc(C)c1C | -7 | 19 | 98* | -2
Cc1ccc(NC2CCCN(C(=O)c3cnc4ccccn4c3=O)C2)cc1C (stereo not given) | -1 | -1 | . | 2
Cc1cccc(C(=O)OCC(=O)NC23CC4CC(CC(C4)C2)C3)c1O | . | 2 | -2 | -4
CCN(CCCNC(=O)C1CCC(=O)N1Cc1ccc(F)cc1)c1cccc(C)c1 (stereo not given) | -9 | 0 | 99* | 0
CCc1ccc(C(=O)NNc2cc(Cl)ccc2Cl)cc1 | 8 | 3 | 9 | -8
S=c1[nH]nc(-c2cc3c(s2)-c2ccccc2CC3)o1 | 37 | 1 | 97* | -10
COc1ccccc1OCC(=O)Sc1ccc(C)cc1 | -1 | 3 | 98* | 25
